From PubChem BioAssay (NCATS)
Results filed as inconclusive are left out. Entries that show only a call come without a potency. Calls of active or inactive are those of the source. Unless noted, the call rests on the fitted dose curve; in most records, active means well fitted curve in the direction sought with a large enough effect; inconclusive means small, poorly fitted or top-dose-only effect, or another doubt; inactive means no such curve, though single readings can be large; an effect the other way counts as inactive or inconclusive.

Columns and labels:
[1] = qHTS assay for measurement of the activity of small molecule inhibitors on Zika virus induced Caspase-3 activity in human iPSC derived neural progenitor cells (hNPCs) (AID 1224857); further: nearly all actives have a fitted effect of over 65% in size
Procedure, shortened: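 Zika virus (2 FFU/cell) infection of human iPSC-derived NPCs, 6 h, following 1 h compound preincubation. Read-out: Caspase-Glo 3/7 luminescence.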

[2] = qHTS assay for measurement of the activity of small molecule inhibitors on Zika virus induced Caspase-3 activity in human astrocytoma cells (AID 1224859)
Procedure, shortened: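 Caspase activation in ZIKV-infected SNB-19 cells (2 FFU/cell, 6 h) measured by Caspase-Glo 3/7 luminescence after 30 min RT; compound pre-incubated 1 h; normalised to uninfected and infected controls.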

[3] = qHTS assay to identify small molecule inhibitors of chordoma cells - UCH-1 (AID 1259355); further: nearly all actives have a fitted effect of over 55% in size; further: potency means the concentration at half of the fitted maximal effect
Procedure, shortened: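 Seed 800 cells per well; incubate overnight at 37 C, 5% CO2. Add test compounds (15 concentrations), then the auranofin–topoisomerase-agent combination. Incubate 48hr, add CellTiter-Glo, wait 30min, read luminescence.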

[4] = qHTS assay to identify small molecule inhibitors of chordoma cells - UCH-2 (AID 1259356); further: potency means the concentration at half of the fitted maximal effect
[5] = P-glycoprotein substrates identified in KB-8-5-11 adenocarcinoma cell line, qHTS therapeutic library screen (AID 1346987); further: nearly all actives have a fitted effect of over 65% in size; further: potency means the concentration at half of the fitted maximal effect
Procedure, shortened: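 KB-8-5-11, a colchicine-selected P-gp-overexpressing KB-3-1 subline, was grown without colchicine for the assay. Cells were seeded at 500 cells/well, dosed in concentration-response and incubated 72 h at 37 degree C, 5% CO2. Viability was read by CellTiter-Glo luminescence.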

[6] = qHTS profiling of the MIPE4 collection as inhibitors of Plasmodium falciparum (HB3) proliferation (AID 743347; call rule not given here); conditions: P. falciparum HB3 in erythrocytes, SYBR Green DNA, 72 h; at 28.5 µM (top of the series)
Procedure, shortened: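 Erythrocytes infected with P. falciparum (0.3% parasitemia, 2.5% hematocrit) incubated with compounds 72 h at 37 C, 5% CO2. Lysis with saponin/Triton buffer containing SYBR Green I, overnight at room temperature in the dark; DNA fluorescence (485/535 nm) normalised to 0.29 uM artemisinin and DMSO.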

[7] = P-glycoprotein substrates identified in KB-3-1 adenocarcinoma cell line, qHTS therapeutic library screen (AID 1346986); conditions: outcome: dose series up to 44.5 µM; further: nearly all actives have a fitted effect of over 60% in size
Procedure, shortened: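 Cells seeded 500/well in DMEM/10% FCS; compounds pinned in dose-response; 72 h incubation; CellTiter-Glo added, 5 min, luminescence. KB-8-5-11 run ±tariquidar to test reversal of P-gp resistance.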

SMILES | outcome [1] | outcome [2] | Potency [3] | Potency [4] | Potency [5] | growth, % of control [6] | outcome [7]
CCCCNc1ccc(C(=O)OCCN(C)C)cc1 | inactive | inactive | inactive | inactive | inactive | – | –
CCCCOCCOCCOCc1cc2c(cc1CCC)OCO2 | inactive | inactive | inactive | inactive | inactive | – | –
COc1ccc(CN(CCN(C)C)c2ccccn2)cc1 | inactive | inactive | inactive | inactive | inactive | – | –
O=C1NCN(c2ccccc2)C12CCN(CCCC(c1ccc(F)cc1)c1ccc(F)cc1)CC2 | inactive | inactive | 31.6 µM (active) | 25.9 µM (active) | 14.6 µM (active) | 4.02% | –
CCc1c(C)[nH]c2c1C(=O)C(CN1CCOCC1)CC2 (stereo unspecified) | inactive | inactive | – | inactive | inactive | – | –
NCCCNCCSP(=O)(O)O | inactive | inactive | inactive | inactive | inactive | – | –
c1ccc2c(c1)CCCC2C1=NCCN1 (stereo unspecified) | inactive | inactive | inactive | inactive | inactive | – | –
Nc1nc(N)c2nc(-c3ccccc3)c(N)nc2n1 | inactive | inactive | inactive | inactive | inactive | – | –
COC(=O)[C@@H](N)Cc1ccc(O)c(O)c1 | inactive | inactive | inactive | inactive | inactive | – | –
CCO/C([O-])=N/c1c[n+](N2CCOCC2)no1 | inactive | inactive | inactive | inactive | inactive | – | –
C[C@]12CCC(=O)C=C1CC[C@@H]1[C@@H]2C(=O)C[C@@]2(C)[C@H]1CC[C@]2(O)C(=O)CO | inactive | inactive | inactive | inactive | inactive | – | –
Cc1cc(C)c(/C=C2\C(=O)Nc3ccccc32)[nH]1 | – | – | – | – | – | – | inactive
